The supplement of paper PMC6555819

How the values were obtained:
Experiment in all cases: PBM binding z-score (relative to random genomic background probes); higher = stronger binding; sequences stand for … in GC…GCGATTGACAGCGTAGAATGAAGG
[1] = test system: FXR:RXRa (NR concentration 270 nM, RXRa partner concentration 90 nM)
Outline: (§1)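 Scanned fluorescence from custom Agilent 4×180K protein-binding microarrays was regression-normalized. Binding z-scores use random background probes as reference. Ligand-free nuclear receptor dimers were incubated on the arrays for 1 h and detected with antibodies against each partner (one per run).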

[2] = test system: LXRa:RXRa (NR concentration 270 nM, RXRa partner concentration 90 nM)
Outline: as §1

[3] = test system: LXRa homodimer (NR concentration 270 nM)
Outline: as §1

[4] = test system: LXRb:RXRa (NR concentration 270 nM, RXRa partner concentration 90 nM)
Outline: as §1

[5] = test system: LXRb homodimer (NR concentration 270 nM)
Outline: as §1

[6] = test system: PPARa:RXRa (NR concentration 270 nM, RXRa partner concentration 90 nM)
Outline: as §1

[7] = test system: PPARg:RXRa (NR concentration 180 nM, RXRa partner concentration 90 nM)
Outline: as §1

[8] = test system: PPARg:RXRa 270nM:90nM, anti-RXR (NR concentration 270 nM, RXRa partner concentration 90 nM)
Outline: as §1

[9] = test system: PPARg:RXRa 30nM:10nM, anti-RXR (NR concentration 30 nM, RXRa partner concentration 10 nM)
Outline: as §1

[10] = test system: PPARg:RXRa 90nM:30nM, anti-RXR (NR concentration 90 nM, RXRa partner concentration 30 nM)
Outline: as §1

Sequence | PBM binding z-score [1] | PBM binding z-score [2] | PBM binding z-score [3] | PBM binding z-score [4] | PBM binding z-score [5] | PBM binding z-score [6] | PBM binding z-score [7] | PBM binding z-score [8] | PBM binding z-score [9] | PBM binding z-score [10]
CTACCAAGGTGAACAAGGTCGTTGCTTACTATTC | 1.51 | 1.61 | 0.37 | 2.11 | -0.314 | 2.55 | 0.964 | 1.34 | -0.119 | 0.845
CAGCCTAGGTCAGGGCTAGTATAGGAGGAACGTT | 1.42 | 0.697 | -0.359 | 0.186 | -1.36 | 1.99 | 0.77 | 0.899 | -0.0707 | 0.264
CAAACTAGGTCAAGGTCAGAGTCGGTTTGTGCCA | 5.93 | 4.35 | 1.98 | 3.26 | 0.405 | 5.7 | 9.05 | 7.77 | 6.36 | 8.17
TGAATGAGGTTAAAGATAAGGGAACGTGGCGTCG | 2.65 | 2.28 | 0.104 | 1.5 | 0.393 | 3.54 | 2.88 | 3.98 | 1.97 | 3.5
ATATGTAGGTTACATCCGGGTCATTCCGGCTATG | 1.93 | 4.16 | 1.81 | 2.68 | 0.955 | 4.37 | 5.96 | 5.25 | 2.7 | 4.37
CCAGCTAGGTCAATGGTCAGCTAAAGCAGCTCGC | 2.92 | 2.06 | -0.24 | 1.27 | -0.685 | 3.2 | 5.08 | 5.75 | 3.27 | 5.34
TCATATAGCTAAAGGTGAAAGTCGAACGATATGA | 1.12 | 1.09 | -0.213 | 1.26 | -0.321 | 2.67 | 2.06 | 3.08 | 3.19 | 3.31
CCTACTGGGCCAAGATCATTGATCAGTCAAAGCA | -0.667 | -0.791 | -0.405 | -0.59 | -1.07 | 0.131 | 0.378 | 0.483 | -0.171 | 0.221
TCAGATAGGTGAAGGTAACTCAGGTACGCAGTCG | 0.487 | 1.73 | -0.148 | 0.791 | -0.21 | 1.32 | 1.01 | 2.26 | 3.97 | 3.01
CCTACTGGGCCATTCAAAGGTCATTGATCATATG | 3.24 | 4.61 | 6.31 | 4.29 | 0.576 | 4.43 | 3.07 | 4.03 | 1.44 | 3.35
TCAGACAGGTGAAGGTTACTCAGGTACGCAGTCG | 1.24 | 3.55 | 0.607 | 2.38 | 0.0683 | 1.81 | 1.06 | 2.39 | 3.71 | 2.81
CGAACTAGGTCATTGACAGGACAGGGAATAGTAA | 4.56 | 2.81 | 0.225 | 1.82 | -0.158 | 4.65 | 7.57 | 6.18 | 4.13 | 5.76
AGTCAAAGTTCAGGACGAGGTGACGTAAAGCACG | 4.38 | 3.95 | 1.24 | 1.82 | 0.0614 | 3.67 | 4.83 | 5.11 | 2.14 | 4.25
AAAGACAGGTGAGTGAAGGTAACTCAGCTGGACG | 0.449 | 0.399 | -0.509 | -0.0849 | -0.324 | 0.472 | 0.63 | 0.239 | -0.273 | 0.0365
CGAACTAGGTCAGAACAGGACAGTGCAGGATGAT | 1.66 | 0.725 | -0.124 | 0.147 | -0.225 | 3.08 | 5.1 | 4.39 | 1.84 | 3.81
AGAATGAGGTTCTACGTAGATCAGGGAAGAAAGT | -0.522 | -0.707 | -0.69 | -0.345 | -0.624 | -0.336 | 0.146 | -0.165 | -0.125 | -0.13
AGAACGAGGTTATACGTAGATCAGGGAAGAAAGT | 1.59 | 1.47 | 0.0402 | 1.32 | -0.361 | 2.78 | 1.58 | 1.39 | 0.732 | 1
ACTTACCGGTCAACGAGGTTATAGCACGCGTATA | 2.61 | 3.17 | 2.47 | 1.96 | 1.3 | 2.3 | 1.3 | 1.2 | 0.21 | 0.785
CGTCCAAGGTCAGAGAGGTGAGTGAATGCCGAGT | 4.98 | 3.29 | 0.18 | 2.43 | 0.0466 | 4.06 | 2.73 | 2.95 | 0.53 | 1.78
CCTTACGGGTCACGACGTTATAGCACGACGAGCG | 6.55 | 4.13 | 0.322 | 3.66 | 0.374 | 5.69 | 6.15 | 5.93 | 2.65 | 4.97
AGTCAAAGTTCCTCTAGGTAACGTAAGATATGCT | -0.245 | -0.144 | -0.104 | -0.00782 | -0.432 | 0.0097 | 0.612 | 0.996 | 0.256 | 0.424
TCATATAGGTAAAGAGGTGAAAGTCCGTAAGTTA | 1.74 | 1.63 | 0.378 | 1.56 | -0.0509 | 3.46 | 4.38 | 4.63 | 4.83 | 5
CCTCGGAGGACAGAAGGTCAGAGTTGTCCGCTTT | 1.19 | 1.59 | 0.486 | 1.21 | -0.813 | 1.88 | 0.0255 | 0.907 | -0.816 | 0.173
TGAATGAGGTTATAGGATCAGGGAACGTTGCAAA | 1.98 | 1.6 | -0.459 | 1.39 | -0.108 | 3.28 | 2.06 | 2.51 | 1.15 | 2.08
